Data from PubChem BioAssay (Tox21).
Inconclusive results are not listed. A number with no mark means an inactive call. Activity calls are given as the source filed them. Calls come from the whole dose curve; as a rule, active = well fitted inhibition curve with a large enough effect in the repeat runs; inconclusive = weak or mixed curves; inactive = flat fitted curve, though single readings scatter.

biological target: Voltage-gated inwardly rectifying potassium channel KCNH2 (Homo sapiens) (UniProt Q12809); assay: Human Ether-a-go-go-Related Gene (hERG) channel small molecule antagonists: fluorescence cell-based qHTS assay (AID 1671200); conditions: hERG-U2OS cells, FluxOR thallium flux fluorescence; series mostly up to 76.8 µM; activity change, negative = inhibition: at the top concentration; note: nearly all actives have a fitted effect of over 50% in size
Sequence (Q12809 whole entry, looked up): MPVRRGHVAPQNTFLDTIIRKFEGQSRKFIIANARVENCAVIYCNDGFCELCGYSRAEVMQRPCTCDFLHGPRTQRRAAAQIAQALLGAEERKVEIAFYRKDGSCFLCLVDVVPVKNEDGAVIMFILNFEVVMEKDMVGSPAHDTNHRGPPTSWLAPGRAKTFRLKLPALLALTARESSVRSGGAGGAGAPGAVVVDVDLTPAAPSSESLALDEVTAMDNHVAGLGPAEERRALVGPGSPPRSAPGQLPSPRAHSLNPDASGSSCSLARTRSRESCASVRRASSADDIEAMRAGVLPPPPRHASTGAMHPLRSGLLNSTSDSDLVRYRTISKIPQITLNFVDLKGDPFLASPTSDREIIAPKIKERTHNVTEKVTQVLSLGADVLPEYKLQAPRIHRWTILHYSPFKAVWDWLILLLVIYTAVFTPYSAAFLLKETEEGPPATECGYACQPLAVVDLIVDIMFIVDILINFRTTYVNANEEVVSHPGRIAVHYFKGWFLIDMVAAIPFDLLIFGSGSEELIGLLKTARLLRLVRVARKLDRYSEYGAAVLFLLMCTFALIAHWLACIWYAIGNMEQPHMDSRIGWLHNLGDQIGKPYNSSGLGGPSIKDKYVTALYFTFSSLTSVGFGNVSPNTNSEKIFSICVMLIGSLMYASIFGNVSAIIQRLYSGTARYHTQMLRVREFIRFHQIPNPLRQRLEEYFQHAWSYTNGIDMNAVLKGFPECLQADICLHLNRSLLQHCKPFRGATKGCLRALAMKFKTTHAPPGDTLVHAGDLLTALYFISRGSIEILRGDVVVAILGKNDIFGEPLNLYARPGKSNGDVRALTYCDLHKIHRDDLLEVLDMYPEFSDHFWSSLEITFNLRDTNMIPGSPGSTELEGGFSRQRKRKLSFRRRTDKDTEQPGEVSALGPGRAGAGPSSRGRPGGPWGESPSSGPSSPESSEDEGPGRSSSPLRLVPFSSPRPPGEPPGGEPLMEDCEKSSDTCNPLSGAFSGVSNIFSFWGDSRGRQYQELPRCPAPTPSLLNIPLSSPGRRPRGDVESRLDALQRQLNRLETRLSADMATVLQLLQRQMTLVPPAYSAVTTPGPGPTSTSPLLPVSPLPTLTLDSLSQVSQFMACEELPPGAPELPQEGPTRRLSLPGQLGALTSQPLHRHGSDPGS
Text: National Center for Advancing Translational Sciences [NCATS]
U.S. Environmental Protection Agency [EPA]
National Institutes of Environmental Health Sciences [NIEHS]
National Toxicology Program [NTP]
U.S. Food and Drug Administration [FDA]
Mutations in the hERG channel cause Long QT (LQT) syndrome. LQT syndrome is a cardiac disorder which can cause ventricle arrhythmia and sudden death. Additionally, compounds which block the hERG channel can cause acquired LQT syndrome. Several FDA approved drugs have been removed from the market due to their hERG blocking activity. A cell-based hERG channel inhibition assay can be used to screen chemical compounds that inhibit hERG channel. This assay measures hERG channel activity using thallium ions as surrogate ions to measure potassium into the cells.
Tox21 Assay Protocol Summary:
hERG-U2OS cells were resuspended in culture medium and dispensed into 1536-well, black wall/clear-bottom plates at 1000cells/well/3uL using a Multidrop Combi dispenser (Thermo Fisher, Waltham, MA). After plates were incubated at 37 C overnight, 3 uL of Loading Buffer provided by FluxOR II Potassium Ion Channel Assay kit (Thermo, Carlsbad, CA) was added to each well. The assay plates were then incubated at room temperature in the dark for 1h. […] After the assay plates were incubated at room temperature for 10 min, 1 uL of Stimulus Buffer provided by FluxOR II Potassium Ion Channel Assay kit was added into each well and fluorescence intensity (480nm excitation/540nm emission) was continuously measured for 2 min at 1 second intervals using a Functional Drug Screening System (FDSS) 7000EX kinetic plate reader (Hamamatsu, Japan).
% is set by controls: 0 for no effect and ±100 for the full control effect; potency is the fitted concentration of half-maximal effect.

First: OCCN(CCO)CCN(CCO)CCO
Second: OCC(CBr)(CBr)CBr
The “activity change, negative = inhibition” value of the first is higher: -3.85% for the first, -5.82% for the second.

Compared with `FC(F)(F)c1ccccc1`, `ICCc1ccccc1` is lower in “activity change, negative = inhibition” value: 0.57% for the first, -3.67% for the second.

Compared with `COc1ccc(Nc2ccc(OC)cc2)cc1`, `CCOc1ccc(NC(N)=O)cc1` is higher in “activity change, negative = inhibition” value: -1.25% for the first, 7.28% for the second.

First: COC(=O)C(C)O (stereo not given)
Second: CC/C=C\CCOC(=O)C(C)C
The “activity change, negative = inhibition” value of the first is lower: -5.57% for the first, 4.05% for the second.

Going from `O=C(O)C(=O)Cc1c[nH]c2ccccc12` to `CC1CN(c2ccccc2)NC1=O` (stereo not given), the “activity change, negative = inhibition” value rises from 0.618% to 1.26%.

Going from `CCCCCCCCOC(=O)CCCCCCCCC(=O)OCCCCCCCC` to `CC(C)CCCCCCc1ccc(OCCOCCO)cc1`, the “activity change, negative = inhibition” value falls from -1.06% to -5.07%.

Going from `COc1cc(C)ccc1C(C)C` to `Cc1cc2nc(N)sc2cc1C`, the “activity change, negative = inhibition” value rises from -0.0393% to 4.26%.

Compared with `CC1=NN(c2cc(Cl)c(S(=O)(=O)O)cc2Cl)C(=O)C1N=Nc1ccc(S(=O)(=O)O)cc1` (stereo not given), `O=C1Nc2ccc([N+](=O)[O-])cc2C1=O` is higher in “activity change, negative = inhibition” value: 2.71% for the first, 3.72% for the second.

First: C=CCCC=C
Second: CCN(O)CC
The “activity change, negative = inhibition” value of the first is higher: 6.23% for the first, 3.24% for the second.

Compared with `CCCOCCC`, `CCCCNCCCC` is lower in “activity change, negative = inhibition” value: 7.65% for the first, 1.98% for the second.

Compared with `CC(C)(C)C1CCCCC1=O` (stereo not given), `O=C1CCCCC1C1CCCCC1` (stereo not given) is lower in “activity change, negative = inhibition” value: 3.82% for the first, 3.33% for the second.

Compared with `CCNCCO`, `Cc1ccc(C=O)s1` is higher in “activity change, negative = inhibition” value: 2.48% for the first, 4.09% for the second.

Compared with `CCOC(=O)c1cc(=O)c2c(OCC(COc3cccc4oc(C(=O)OCC)cc(=O)c34)OC(=O)[C@@H](N)CCCCN)cccc2o1`, `Cc1ccccc1C(=O)Nc1ccc(C(=O)N2CCCC(O)c3cc(Cl)ccc32)c(C)c1` (stereo not given) is lower in “activity change, negative = inhibition” value: 0.968% [at 35.3 µM] for the first, -4.23% [at 35.3 µM] for the second.

Compared with `CN(CCCN1c2ccccc2CCc2ccccc21)CC(=O)c1ccc(Cl)cc1`, `CCN1CC(CCN2CCOCC2)C(c2ccccc2)(c2ccccc2)C1=O` (stereo not given) is higher in “activity change, negative = inhibition” value: -22.7% [at 35.3 µM] for the first, 1.27% [at 35.3 µM] for the second.

First: NCCC(O)(P(=O)(O)O)P(=O)(O)O
Second: CC(=O)N[C@@H](CC(C)C)C(=O)O
The “activity change, negative = inhibition” value of the first is lower: -9.9% [at 35.3 µM] for the first, 2.33% [at 35.3 µM] for the second.

Going from `O=Cc1ccc(O)c(O)c1O` to `CCOC(=O)c1ccccc1O`, the “activity change, negative = inhibition” value falls from -0.263% [at 35.3 µM] to -6.67% [at 35.3 µM].

Going from `Cc1cccc(C)c1NC(=O)CN1CCCCCC1` to `CCc1nnc(NS(=O)(=O)c2ccc(N)cc2)s1`, the “activity change, negative = inhibition” value rises from 0.392% [at 35.3 µM] to 3.09% [at 35.3 µM].

Compared with `COc1ccc(S(=O)(=O)Nc2nnc(CC(C)C)s2)cc1`, `C[C@]12CCC(=O)C=C1CC[C@@H]1[C@@H]2CC[C@@]2(C)[C@H]1CC[C@]2(O)C(=O)CO` is higher in “activity change, negative = inhibition” value: -2.81% [at 35.3 µM] for the first, -0.651% [at 35.3 µM] for the second.

`CCCCOc1cc(C(=O)NCCN(CC)CC)c2ccccc2n1` was tested, and the Potency was 5.35 µM (active).
In the case of `CN(C)C(=O)NC1(c2ccccc2)CCN(CCC[C@]2(c3ccc(Cl)c(Cl)c3)CCCN(C(=O)c3ccccc3)C2)CC1`, the Potency is reported as 2.08 µM (active).

First: O=c1oc2c(O)c(O)cc3c(=O)oc4c(O)c(O)cc1c4c23
Second: COC(=O)c1ccc2cc(C(=O)OC)ccc2c1
The activity change, negative = inhibition of the first is lower: 6.87% [at 15.8 µM] for the first, 9.84% [at 15.8 µM] for the second.
